In PubChem BioAssay (NCI):
This is part of a sample that, as a whole, favours compounds with a hit. Of some 83,000 tested, about 20% had one in any assay.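 Cells were grown in 96-well plates and exposed to the test compound at a single concentration for 48 hours; results are reported as percent growth, with values below 10 considered active.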 A number with no mark means an inactive call. Calls of active or inactive are those of the source.

Tests used:
Test in all cases: NCI-60 one-dose screen, 48 h (100 = growth as untreated, 0 = no growth, -100 = all killed)
Conditions in all cases: 10 µM unless noted
[1] = test system: HCT-15 colon
[2] = test system: HT29 colon
[3] = test system: SNB-75 CNS
[4] = test system: SNB-19 CNS
[5] = test system: U251 CNS
[6] = test system: PC-3 prostate
[7] = test system: SK-MEL-5 melanoma
[8] = test system: UACC-62 melanoma
[9] = test system: LOX IMVI melanoma
[10] = test system: SK-MEL-28 melanoma
[11] = test system: SK-MEL-2 melanoma
[12] = test system: EKVX NSCLC
[13] = test system: SN12C renal
[14] = test system: UO-31 renal
[15] = test system: TK-10 renal
[16] = test system: ACHN renal
[17] = test system: CAKI-1 renal
[18] = test system: A498 renal
[19] = test system: CCRF-CEM leukemia
[20] = test system: MOLT-4 leukemia

Row | SMILES | growth [1] | growth [2] | growth [3] | growth [4] | growth [5] | growth [6] [%] | growth [7] | growth [8] | growth [9] | growth [10] | growth [11] | growth [12] [%] | growth [13] [%] | growth [14] | growth [15] [%] | growth [16] | growth [17] [%] | growth [18] [%] | growth [19] | growth [20]
1 | COc1cc(NCCC2CCCCN2)c2ncccc2c1OC (stereo not drawn) | 86.1% | 73.7% | 156% | 91.8% | 33.5% | 68.2 | 77.8% | 81.1% | 15% | 107% | 50.5% | 114 | 81.6 | 65.3% | 104 | 82.9% | 100 | 113 | 47.2% | 43%
2 | C[Si](C)(C)C(c1ccccc1)c1ccccc1 | 91.8% | 101% | 102% | 111% | 100% | 80.3 | 115% | 108% | 95.9% | 115% | 127% | 109 | 102 | 82.3% | 108 | 93.1% | 86.2 | 99.7 | 79.4% | 81.8%
3 | COc1ccc(Cl)cc1Nc1nc(C(F)(F)F)ccc1C(=O)NN | 15.8% | 31.4% | 15% | 41.7% | 18.4% | 17.2 | 77.5% | 9.62% (active) | 5.37% (active) | 13.4% | 11.7% | 27.9 | 35.7 | 33.6% | 26.1 | 6.99% (active) | 20.5 | 75.3 | -76.5% (active) | 24.5%
4 | CC(=O)N1N=C(C2C(=O)N(C)C(=O)N(C)C2=O)CC1c1ccccc1C(=O)O (stereo not drawn) | 110% | 98.9% | 95% | 106% | 104% | 95.4 | 107% | 100% | 99.1% | 112% | 102% | 105 | 101 | 87.4% | 97.6 | 98.9% | 94.8 | 91.7 | 94.6% | 97.1%
5 | Cc1ccc([C@H]2c3[nH]c4ccccc4c3C[C@H]3C(=O)N(CCCCCCC(=O)NO)CC(=O)N23)cc1 | 102% | 37.2% | -7.38% (active) | 52.5% | 50.7% | 44.3 | 37.4% | 24.1% | -37.2% (active) | 37.5% | 56.7% | 76.2 | 67.6 | 57.2% |  | 75.1% | 51.2 | 61.9 | 15.2% | 10.9%
6 | CCN(CC)c1ccc(/C=N/NC(=O)c2ccc(S(C)(=O)=O)cc2)c(O)c1 | 28.5% | 21.8% | 55.2% | 32% | 20.6% | 49.2 | -2.99% (active) | -18.5% (active) | 9.68% (active) | 27.2% | 19.5% | 15.5 | 31.2 | -1.73% (active) |  | 17.1% | 20.4 | 45.3 | 6.94% (active) | 2.7% (active)
7 | Cc1c(C(=O)CCl)c(=O)n(-c2ccccc2)n1C | 40% | 36.2% | 76.3% | 94.5% | 65.8% | 55.5 | 87.9% | 74.1% | 62% | 65% | 71.4% | 76.8 | 86 | 64.2% | 40.1 | 47% | 29.8 | 77.4 |  | 24.8%
8 | O=C1Nc2ccccc2/C1=C\c1nc(C2CCN(S(=O)(=O)c3ccc(F)cc3)CC2)n2ccccc12 | 90.5% | 67.7% | -10.4% (active) | -6.15% (active) | 41.3% | 65.6 | 75.3% | 39.1% | 49.2% | 60.3% | 17.8% | 63.3 | 46 | 68.2% |  | 55.6% | 57.8 | 82.9 | 95.1% | 100%
9 | N/N=C(\C(=N\N)c1ccccc1)c1ccccc1 | 104% | 94.7% | 86.4% | 96.6% | 104% | 88.7 | 101% | 90.2% | 97.3% | 105% | 98.7% | 94 | 88.9 | 73.6% | 98.8 | 104% | 99.9 | 76.1 |  | 81.2%
10 | C[C@@H]1CC2C3CCC4=CC(=O)C=C[C@]4(C)[C@@]3(Cl)[C@@H](O)C[C@]2(C)[C@@]1(OC(=O)c1ccco1)C(=O)CCl (stereo partly drawn) | 79.7% | 70.8% | 86.3% | 86% | 85% | 49.9 | 55% | 42% | 61.6% | 88.9% | 76.6% | 61.5 | 35.4 | 30.5% |  | 82.4% | 62.2 | 99 | 30% | 31.5%
11 | CCC1N=C(N)N=C(N)N1c1ccc(Cl)cc1 (stereo not drawn) | 105% | 72.1% | 91.7% | 106% | 58.8% | 62.6 | 49.5% | 100% | 68.6% | 101% | 100% | 68.4 | 96.9 | 89% |  | 108% | 96.3 | 77.1 | 107% | 79.6%
12 | O=C(O)CSc1ccc(NCc2oc(CO)cc(=O)c2O)cc1 | 107% | 99.5% | 87% | 110% | 103% | 98.8 | 99.8% | 102% | 91.7% | 104% | 119% | 106 | 98.2 | 80% | 111 | 97.3% | 98.4 | 106 |  | 88.3%
13 | CC(=O)Nc1c(Br)cc2c(c1Br)Cc1cc(Br)ccc1-2 | 91.7% | 52.8% | 74.3% | 79.4% | 12.8% | 67.8 | 88.2% | 72.2% | 20.7% | 98.3% | 99.6% | 55.3 | 83.1 | 67.3% | 109 | 60.8% | 81.1 |  | 66.4% | 76.9%
14 | Nc1cc(C(=O)O)cc(C(=O)O)c1 | 111% | 97.2% | 99.2% | 111% | 108% | 96.8 | 108% | 104% | 115% | 115% | 89.6% | 105 | 96.3 | 84.8% | 101 | 109% | 104 | 98 |  | 90.1%
15 | CCn1c(Cc2ccccc2Nc2c(Cl)cccc2Cl)nnc1SCC(=O)Nc1cccc(OC)c1 | 78.9% | 68.6% | 86.2% | 79.4% | 86.1% | 56.1 | 91.6% | 33.6% | 79.9% | 96.4% | 91.5% | 77.7 | 66.6 | 68.6% |  | 88.7% | 84.6 | 40.9 | 73.1% | 54.3%
16 | CCN1CCN(Cc2ccc(NC(=O)Nc3ccc(-n4ccc5c(NC(=O)c6ccccc6)nccc54)cc3)cc2C(F)(F)F)CC1 | -6.13% (active) | -35.3% (active) | -88.2% (active) | -14% (active) | -75.8% (active) | 54.6 | -97.6% (active) | 41.3% | -84.5% (active) | -96.7% (active) | -31.5% (active) | 87.4 | 58.3 | -48.6% (active) | 25.5 | -46.3% (active) | 47.3 | 105 |  | -32.8% (active)
